Screening data as filed in PubChem.
HttQ103 aggreg – mutant huntingtin aggregation inhibition; PC12 HttQ103-GFP aggregates, Acumen cytometry, 40 h; Potency, µM (series often up to 46.1 µM), inactives show at the top dose activity change, negative = inhibition, most hits filed as inhibitors; actives 1.1% (n = 220,000); AID 1688; also: potency is read from the fitted curve at half-maximal effect; % is scaled to controls: 0 for no effect and ±100 for the full control effect; nearly all actives have a fitted effect of over 60% in size
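Inducible Q103 Huntingtin exon 1–GFP PC12 line, 1500 cells/well in phenol red free DMEM with 5% equine and 5% calf serum. Tebufenozide 100 nM induced expression; compounds titrated; aggregates quantified by cytometry.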
HPGD block – blocks human HPGD enzyme activity; P15428; purified HPGD, NADH fluorescence kinetic, PGE2 substrate; Potency, µM, inactives show top-dose activity change, negative = inhibition, usual class: inhibitors; actives 4.3% (n = 150,000); AID 894; active = well fitted inhibition curve with a large enough effect, not every such curve was filed as active; inconclusive = small, poorly fitted or top-dose-only effect, or another doubt; inactive = no such curve, though single readings can be large or run the other way; also: potency is read from the fitted curve at half-maximal effect; % is scaled to controls: 0 for no effect and ±100 for the full control effect
Target sequence (P15428 whole entry, looked up): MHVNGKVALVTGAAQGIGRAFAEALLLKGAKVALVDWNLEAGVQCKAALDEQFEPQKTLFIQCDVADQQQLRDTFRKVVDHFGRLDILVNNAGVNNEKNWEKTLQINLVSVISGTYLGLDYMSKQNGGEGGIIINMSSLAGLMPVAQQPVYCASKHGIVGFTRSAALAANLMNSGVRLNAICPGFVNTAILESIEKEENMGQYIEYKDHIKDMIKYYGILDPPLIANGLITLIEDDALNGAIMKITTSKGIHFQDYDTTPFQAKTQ
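20 nM HPGD preincubated 15 min at room temperature with compound in 50 mM Tris-HCl pH 8, 0.01% Tween 20. Started with 1 mM NAD+ and 30 uM prostaglandin E2; NADH fluorescence (360/450 nm) read 5 times over 30-s intervals, last minus first.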
CBFb-RUNX1 inh – CBF-beta/RUNX1 interaction disruption | Q01196+Q13951 | 230,000 tested, under 10 active | AID 1477 | AlphaScreen CBFb-His/RUNX1-biotin binding, biochemical | Potency, µM (titrated, usually from 59.8 µM), for inactives: at the highest dose activity, negative = inhibition, hits mostly inhibitors; also: % of control where 0% means no effect
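Compounds were screened at multiple concentrations against a preformed CBF-beta(His)/RUNX1(biotin) complex (30 nM of each) for 15 min at room temperature, followed by 90 min with nickel and streptavidin beads and AlphaScreen reading.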
HTT cytoprotect – cytoprotection in Huntington HTT-Q103 PC12 cell model | PC12 HTT-Q103 induced, cytoprotection, ATP luminescence, 40 h | Potency, µM (doses to about 56.4 µM), inactives show cytoprotection (ATP increase), most hits filed as activators | actives 0.14% (n = 230,000) | AID 1471; also: potency is read from the fitted curve at half-maximal effect; % of control where 0% means no effect; nearly all actives have a fitted effect of over 45% in size
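ATP quantification (ATPlite) reports survival of PC12 cells in which tebufenozide, 100 nM final, switches on Htt exon 1 with 103 glutamines linked to GFP; compounds are titrated.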
PNC inhibitor – blocks assembly of the perinucleolar compartment | PC3M PTB-GFP, PNC prevalence imaging, 16 h; active compounds read low | actives 3.1% (n = 140,000) | AID 2417 | activity change (PNC), negative = inhibition, % at 10 µM;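 active = readout at or below -70, meaning at least 70% loss of cells showing the perinucleolar compartment, a nuclear body marking cancer cells; inconclusive = readout between -30 and a set limit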;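 also: plate controls were DMSO wells for no effect and camptothecin positive control wells for full effect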
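Compounds are pinned in duplicate onto adhered PC3M cells stably expressing GFP-tagged PTB and incubated 16 h at 37 C. Cells are then fixed, nuclei stained with Hoechst, and PNC-positive cells counted.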
ALDH1A1 inh – inhibitors of human aldehyde dehydrogenase 1A1 | P00352 | Purified ALDH1A1, NADH fluorescence, propionaldehyde substrate | Potency, µM (titrated, usually from 75.3 µM), inactives show at the highest dose activity, negative = inhibition, hits mostly inhibitors | actives 7.3% (n = 220,000) | AID 1030; active = well fitted inhibition curve with a large enough effect, not every such curve was filed as active; inconclusive = small, poorly fitted or top-dose-only effect, or another doubt; inactive = no such curve, though single readings can be large or run the other way;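 also: potency is read from the fitted curve at half-maximal effect; plate controls were no enzyme wells and a reference inhibitor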
Target sequence (P00352 whole entry, looked up): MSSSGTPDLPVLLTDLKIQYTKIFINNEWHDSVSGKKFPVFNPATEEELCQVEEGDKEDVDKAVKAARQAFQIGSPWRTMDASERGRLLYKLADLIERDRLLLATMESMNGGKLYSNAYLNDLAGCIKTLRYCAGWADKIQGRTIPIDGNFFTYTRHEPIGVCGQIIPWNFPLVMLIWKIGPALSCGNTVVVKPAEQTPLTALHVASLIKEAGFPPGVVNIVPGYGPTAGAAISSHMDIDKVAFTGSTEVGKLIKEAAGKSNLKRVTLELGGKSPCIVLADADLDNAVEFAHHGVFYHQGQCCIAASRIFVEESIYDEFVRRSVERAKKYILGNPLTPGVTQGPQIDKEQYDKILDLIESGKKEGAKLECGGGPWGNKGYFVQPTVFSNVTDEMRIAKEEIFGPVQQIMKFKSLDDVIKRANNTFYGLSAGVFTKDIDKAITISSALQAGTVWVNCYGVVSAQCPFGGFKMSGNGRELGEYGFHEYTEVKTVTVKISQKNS
* hit, by the source's call; ? = inconclusive; . = no result given; [ ] = dose if it differs, or a comment. This is a sample that favours compounds with a hit; in the whole collection about 11% have one here. Unless noted, calls follow the shape of the dose curve; as a rule, active = well fitted curve in the direction sought with a large enough effect; inconclusive = small, poorly fitted or top-dose-only effect, or another doubt; inactive = no such curve, though single readings can be large; an effect the other way counts as inactive or inconclusive.

SMILES	HttQ103 aggreg	HPGD block	CBFb-RUNX1 inh	HTT cytoprotect	PNC inhibitor	ALDH1A1 inh
CC1=NN(Cc2ccccc2)C(=O)C1C(c1ccccc1)C(C#N)C#N (configuration not stated)	13%	32µM*	-14%	24%	102	?
CC(=O)[C@@H](C)CCO[C@@]1(C)OCC[C@@H]1C	.	-1%	.	-6%[10 µM]	.	9%[13.5 µM]
CC(=O)N(Cc1ccc(F)cc1)C1=C(NCCc2ccccc2)C(=O)c2ccccc2C1=O	7.1µM*	-5%	?	-157%	10	?
Cc1ccc2sc(NC(=O)CN3C(=O)c4ccccc4C3=O)nc2c1C	-2%	-7%	-3%[2.36 µM]	.	-119*	4%
CO/N=C(/C(=O)N[C@@H]1C(=O)N2C(C(=O)O)=C(COC(N)=O)CS[C@H]12)c1ccco1	15%	-2%	18%[21.7 µM]	-6%	.	?
CN1CCc2c(sc(NC(=O)c3cc4cc([N+](=O)[O-])ccc4s3)c2C(N)=O)C1	7.1µM*	.	?	-202%	.	0%
CCOC(=O)c1ccccc1NC(=O)/C=C/C(=O)O	9%	-19%	-2%	19%[10 µM]	-15	?
CSc1ncc(Cl)c(C(=O)Nc2cccc(C)c2)n1	12%	-18%	0%	-4%[10 µM]	5	-5%
NC(=S)c1ccc[n+]([C@@H]2O[C@@H](COP(=O)([O-])OP(=O)(O)OC[C@H]3O[C@@H](n4cnc5c(N)ncnc54)[C@H](OP(=O)(O)O)[C@H]3O)C(O)C2O)c1 (some centres not stated)	.	?	9%	.	.	28µM*
CCOC(=O)/C(C#N)=C/c1ccc(OC(=O)c2ccccn2)cc1	-14%	-15%	.	4%[10 µM]	10	8.9µM*
COc1ccc(Oc2nc3c(c(=O)n(C)c(=O)n3C)n2Cc2ccccc2)cc1	0%[9.22 µM]	-11%	5%	7%	8	16µM*
CCc1ccccc1N(C)C(=O)CCc1nc(-c2ccc(C)cc2)no1	11µM*	14µM*	5%	-66%	12	-13%
COc1ccc2c(c1)O[C@@H](c1cccc(C(F)(F)F)c1)[C@H](OC(=O)NS(=O)(=O)c1ccc(F)cc1)C2=O	.	-15%	2%	-14%	.	-2%
O=S(=O)(c1ccccc1)N1CCN(S(=O)(=O)c2ccccc2)C1	2%	-7%	12%	-6%	-15	-10%
NC(=O)c1ccc[n+]([C@@H]2OC(COP(=O)([O-])OP(=O)(O)OCC3OC(n4cnc5c(N)ncnc54)C(O)C3O)C(O)C2O)c1 (some centres not stated)	.	-20%	-4%	?	.	-3%
N=C1S/C(=C\c2ccco2)C(=O)N1c1nccs1	-31%	.	?	-81%	.	10µM*
C=CCNC(=O)c1ccc(Cl)cc1Cl	-4%	14µM*	7%	-4%	59	15%
Cc1cccc(/C=N/n2c(-c3ccco3)n[nH]c2=S)c1	4%[9.22 µM]	.	-6%	-7%[10 µM]	.	.
CC1(C2(O)CC(c3ccccc3)ON2)CCCCC1 (configuration not stated)	7%	-12%	8%	9%	22	-1%
CCOC(=O)C1C(=O)C=C(Nc2ccccc2F)CC1c1ccccc1 (configuration not stated)	-10%	0%	-7%	-1%[10 µM]	?	-11%
Cc1ccc(S(=O)(=O)N2CCCC2C(=O)OCc2ccco2)cc1 (configuration not stated)	27%	-14%	-2%	8%	-108*	2.8µM*
CC(=O)OCC(NC(=O)C(CCCCNC(=O)OCc1ccccc1)NC(=O)OC(C)(C)C)C1OC(n2cc(C)c(=O)[nH]c2=O)C(OC(C)=O)C1OC(C)=O (configuration not stated)	.	.	20%	.	.	.
Nc1ccc(S(=O)(=O)NCc2ccccc2)cc1	-3%	.	.	?	.	.
CCOC(=O)c1sc(NC(=S)NC(=O)c2ccccc2)c(C(=O)OCC)c1C	11%	-11%	1%	6%[10 µM]	36	-6%
COC(=O)c1[nH]c2c(c1C)C(=O)CC(c1ccccc1)C2 (configuration not stated)	12%	-6%	7%	-68%[10 µM]	-111*	5%
SMILES	HttQ103 aggreg	HPGD block	CBFb-RUNX1 inh	HTT cytoprotect	PNC inhibitor	ALDH1A1 inh
CCN(CC)c1ncnc2ccc(Br)cc12	13µM*	-16%	2%	15%	?	?
N#Cc1cnc(SCC(=O)c2ccccc2)nc1N	-7%	-14%	0%	32%[1.9 µM]	2	-7%
N#C/C(=C\C=C\c1ccccc1[N+](=O)[O-])C(=O)NC1CCCCC1	7%[9.22 µM]	.	-2%	?	.	25µM*
Cc1ccc2nc(NC(=O)C3CCN(S(=O)(=O)c4cccs4)CC3)sc2c1	-24%	-12%	-5%	3.5µM*	13	-10%
Cc1ccc(NC(=O)c2c(C)nn(-c3ccccc3)c2Cl)c(C)c1	-1%	14µM*	-9%	-15%	37	-12%
CCCC(C)CO (configuration not stated)	.	2%	11%[21.7 µM]	0%	.	-1%
Cn1c(SCc2ccc(C(=O)Nc3nccs3)cc2)nnc1-c1ccccc1	-12%	14µM*	4%	-6%	20	?
COc1ccc(-c2nsc(SCC(=O)Nc3cc(C)on3)n2)cc1	21%	25µM*	4%	-13%[1.9 µM]	?	28µM*
c1ccc(Cc2nnc3sc(-c4ccc5c(c4)OCO5)nn23)cc1	.	.	.	2%[0.074 µM]	.	.
Cc1ccc(-c2nnc(N3CCN(C(=O)COc4ccccc4)CC3)c3ccccc23)cc1	4%[9.22 µM]	-18%	-18%	-57%	53	28µM*
CCc1ccc(NC(=O)CSc2nnc(Cc3cccn3C)n2-c2ccc(F)cc2)cc1	5%	-7%	-6%	-10%	-90*	?
CCOc1ccc(Cc2noc3c2C(=O)CCC3)cc1OCC	-6%	.	-1%	-28%	.	6%
O=C(CN(Cc1ccco1)C(=O)c1ccccc1)Nc1ccc(Cl)c(Cl)c1	?	-15%	-1%	-44%	85	?
CCOc1ccc(OCc2ccc(C(=O)N3CCOCC3)cc2)cc1	-11%	16µM*	1%	9%[10 µM]	23	3.5µM*
Cc1n[nH]c(=O)n1-c1ccc(OCc2ccccc2)cc1	-10%	.	2%	-50%	.	0%
N[C@H](CCC(=O)N[C@H](CSN=O)C(=O)NCC(=O)O)C(=O)O	.	11µM*	5%[21.7 µM]	-6%	.	-12%
O=C(CCC1CCCC1)NC1CCCCC1	7%	16µM*	-6%	-5%	5	7%
COc1cc(C2C(C#N)=C(N)N(c3ccc(F)cc3)C3=C2S(=O)(=O)CC3)ccc1O (configuration not stated)	6%	.	-8%	-16%	.	6%
